Experimental findings from PubChem BioAssay AID602410 (Johns Hopkins Ion Channel Center, 2012) are described below.

The structures appear in SMILES notation. Hit rate of the full screen: of about 340,000 compounds, about 2,800 (0.82%) were called active.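 How the source made its calls: active means B-score under library mean minus 4 SD, starting fluorescence ratio at most library mean plus 5 SD; inactive means the rest.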 Many of the other results were omitted from the sample, so actives are more common in it than they were.

The target of the assay is Potassium channel subfamily K member 3 (Homo sapiens) (UniProt O14649). As to the kind of experiment: blockers of TASK1 two-pore potassium channel – CHO cells, FluxOR thallium flux, B-score, primary screen (AID 602410).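 On B-score: more negative B-score means stronger inhibition of thallium flux through KCNK3.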 The note with it: CHO-KCNK3 thallium flux, FluxOR fluorescence, at 10 µM; stronger effect = lower value.
Potassium channel subfamily K member 3 (Homo sapiens), sequence (O14649 whole entry, looked up): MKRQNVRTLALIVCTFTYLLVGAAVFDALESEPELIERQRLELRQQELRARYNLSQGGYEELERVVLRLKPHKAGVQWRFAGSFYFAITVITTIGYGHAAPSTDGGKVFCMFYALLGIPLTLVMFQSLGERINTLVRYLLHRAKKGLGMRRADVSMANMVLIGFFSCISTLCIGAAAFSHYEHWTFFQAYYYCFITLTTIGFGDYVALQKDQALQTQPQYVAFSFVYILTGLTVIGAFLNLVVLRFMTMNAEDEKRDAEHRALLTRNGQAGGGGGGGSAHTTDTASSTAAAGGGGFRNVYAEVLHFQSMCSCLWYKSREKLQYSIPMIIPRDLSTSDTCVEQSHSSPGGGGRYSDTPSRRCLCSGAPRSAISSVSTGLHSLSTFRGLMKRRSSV
On to `CC(C)c1c(CN(C)C(C)Cc2ccccc2)n(C)n(-c2ccccc2)c1=O` (stereo not given), for which the B-score result is “inactive”.
In the case of `CCOC(=O)C(O)(c1ccc(N=Cc2ccccc2O)c(C)c1)C(F)(F)F` (stereo not given), the B-score entry was “inactive”.
Under `COc1ccc(Br)cc1CNCCc1cccc(Cl)c1` stands “inactive”; under `CCCCn1c(O)c(C(CC)=NCc2ccco2)c(=O)[nH]c1=O`, “inactive”.
With `COc1ccc(C(=O)C2CCCN(Cc3ccc(C)s3)C2)cc1OC` (stereo not given), the B-score entry was “inactive”.
Turning to `CCC(=NCCCO)c1c(O)n(-c2ccc(OC)cc2)c(=O)[nH]c1=O`, the B-score result was “inactive”.
Regarding `COc1ccccc1C1=NCc2nnc(CSC)n2-c2ccc(Cl)cc21`, the B-score was -9.71 (active).
Turning to `CCCCCCN=C(CC)c1c(O)n(CCCC)c(=O)[nH]c1=O`, the B-score is -9.07 (active).
`CNCC(O)c1cc(F)c(OCc2ccccc2)c(OCc2ccccc2)c1F` (stereo not given): the B-score entry was “inactive”.
As for `CC12CN3CC(C)(CN(C1)C3c1cccs1)C2` (stereo not given), the B-score entry is “inactive”.
Under `Oc1cc2c(cc1CN1CCN(c3ccccc3)CC1)OCO2` stands “inactive”; under `CCN1CCN(Cc2cc(OC)c3c(c2)OCO3)CC1`, “inactive”.
For `CCOC(=O)C1SC2(C(F)(F)C(F)F)CC1(O)c1c(c(OC)c3occc3c1OC)O2` (stereo not given) the value was -10.9 (active); for `CCCCC(=O)N/N=C/c1c(O)n(CC)c(=S)n(CC)c1=O`, “inactive”.
For `Cc1cc(C(=O)OCC(=O)Nc2c(F)cccc2F)c(C)n1C1CC1`, the B-score entry is “inactive”.
